From the supplement of paper PMC6555819 come the findings set out here.

Holding throughout (assay): PBM binding z-score (relative to random genomic background probes); higher = stronger binding; sequences stand for … in GC…GCGATTGACAGCGTAGAATGAAGG
The test system of assay [1] is FXR:RXRa (NR concentration 270 nM, RXRa partner concentration 90 nM). Put shortly:
(§1)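 Binding buffer was PBS pH 7.4 with 2% milk, 0.02% Triton X-100, 1 mM DTT, 0.2 mg/mL BSA and 0.4 mg/ml salmon testes DNA. In it, ligand-free nuclear receptor dimers were incubated 1 h on custom Agilent 4×180K protein-binding microarrays carrying double-stranded probes. Antibodies against each partner (one per run) detected binding, and z-scores were calculated against random background probes after regression normalization of scanned fluorescence.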

In assay [2] the test system is LXRa:RXRa (NR concentration 270 nM, RXRa partner concentration 90 nM). The gist of the method:
as §1

The test system of assay [3] is LXRa homodimer (NR concentration 270 nM). The gist of the method:
as §1

The test system of assay [4] is LXRb:RXRa (NR concentration 270 nM, RXRa partner concentration 90 nM). The gist of the method: as §1
The test system of assay [5] is LXRb homodimer (NR concentration 270 nM). The gist of the method: as §1
For assay [6], the system named is PPARa:RXRa (NR concentration 270 nM, RXRa partner concentration 90 nM). Put shortly:
as §1

Assay [7] concerns PPARg:RXRa (NR concentration 180 nM, RXRa partner concentration 90 nM). Put shortly:
as §1

For assay [8], the system named is PPARg:RXRa 270nM:90nM, anti-RXR (NR concentration 270 nM, RXRa partner concentration 90 nM). The gist of the method: as §1
The test system of assay [9] is PPARg:RXRa 30nM:10nM, anti-RXR (NR concentration 30 nM, RXRa partner concentration 10 nM). Put shortly:
as §1

In assay [10] the test system is PPARg:RXRa 90nM:30nM, anti-RXR (NR concentration 90 nM, RXRa partner concentration 30 nM). The gist of the method:
as §1

The subject of assay [11] is PPARg:RXRa DBDmut IVT, anti-RXR (DBD mutation: RXRa K156A/R161A, NR concentration 270 nM, RXRa partner concentration 90 nM). Put shortly:
as §1

In assay [12] the test system is PPARg:RXRa IVT, anti-PPARg (NR concentration 270 nM, RXRa partner concentration 90 nM). The gist of the method:
as §1

Assay [13] relates to PPARg DBDmut:RXRa IVT, anti-PPARg (DBD mutation: PPARg1 K132A/R137A, NR concentration 270 nM, RXRa partner concentration 90 nM). The gist of the method: as §1
Assay [14] concerns PPARg DBDmut IVT, anti-PPARg (DBD mutation: PPARg1 K132A/R137A, NR concentration 270 nM). The gist of the method:
as §1

The subject of assay [15] is PPARg homodimer (NR concentration 180 nM). The gist of the method:
as §1

In assay [16] the test system is PXR:RXRa (NR concentration 270 nM, RXRa partner concentration 90 nM). The gist of the method:
as §1

For assay [17], the system named is PXR homodimer (NR concentration 270 nM). The gist of the method:
as §1

Assay [18] has as its system RARa:RXR (NR concentration 270 nM, RXRa partner concentration 90 nM). Put shortly:
as §1

Assay [19] deals with RARa homodimer (NR concentration 270 nM). The gist of the method:
as §1

Assay [20] concerns RARb:RXRa (NR concentration 270 nM, RXRa partner concentration 90 nM). The gist of the method: as §1

Turning to TAGCCTAGGTCATGCGGGCTAGTATAGTGTCGGC, the PBM binding z-score is 3.65 in [1]; 2.96 in [2]; 0.103 in [3]; 1.54 in assay [4]; -0.594 in [5]; 3.43 in assay [6]. The PBM binding z-score was found to be 2.07 in [7]; 2.14 in assay [8]; 0.00724 in assay [9]; 0.957 in [10]; 1.62 in [11]; 2.81 in assay [12]. In addition, the PBM binding z-score in assay [13] is -0.158; in assay [14] it was -0.27; in assay [15] it was 0.331; in assay [16], 1.07; in assay [17] it was -0.632; in assay [18] it was 1.97. The PBM binding z-score in assay [19] is -0.868; in [20], 3.86.
Turning to CGACCAAGGTCAGAGAGGTCAGTGAATGCCGAGT, the PBM binding z-score in assay [1] is 6; in assay [2], 4.97; in assay [3], 2.61; in [4], 4.23; in assay [5], -0.0164; in [6], 4.64. Further, the PBM binding z-score in assay [7] is 3.68; in assay [8], 4.21; in [9], 1.11; in [10], 2.69; in assay [11], 2.95; in [12], 3.5. In addition, the PBM binding z-score in [13] was 0.125; in [14], -0.614; in [15], 5.33; in assay [16], 6.21; in [17], 12.7; in assay [18], 5.78. Also, the PBM binding z-score in [19] is 2.47; in assay [20], 5.18.
For ATATGTAGGTTATCCGGTCATTCAGTTTGCGCAT, the PBM binding z-score in assay [1] amounted to 1.83; in assay [2] it was 2.69; in [3] it was 4.12; in assay [4] it was 1.78; in assay [5], 1.15; in assay [6], 3.71. For the same sequence, the PBM binding z-score was determined as 5.51 in assay [7]; 5.16 in [8]; 2.68 in [9]; 4.49 in [10]; 7.35 in assay [11]; 6.98 in [12]. Moreover, the PBM binding z-score in assay [13] worked out at 1.53; in assay [14], 1.86; in [15], 0.982; in assay [16], 1.65; in [17], 1.86; in assay [18] it was 1.65. The PBM binding z-score in assay [19] came out at 0.474; in assay [20], 2.19.
Take CCTGCTAGGTCATGCTCAGCTAATCTACAGTATG: the PBM binding z-score in assay [1] is 3.21; in assay [2], 2.16; in assay [3], -0.266; in assay [4] it was 1.38; in [5], -0.112; in assay [6] it was 2.99. For the same sequence, the PBM binding z-score in [7] turned out to be 1.9; in assay [8] it was 2.36; in assay [9], 0.444; in assay [10], 1.35; in [11], 4.78; in assay [12], 3.37. Further, the PBM binding z-score in assay [13] is 0.405; in assay [14], 0.309; in assay [15] it was 0.827; in assay [16], 0.957; in assay [17] it was -0.979; in assay [18], 2.05. The values for the PBM binding z-score in [19] and in assay [20] were -0.229 and 3.75, respectively.
On to GGTCGGAGGACAAGGTCAGAGCTTTGTCCGTAGA, for which the PBM binding z-score in assay [1] was 2.18; in assay [2], 1.7; in [3], -0.109; in assay [4], 1.42; in assay [5], -0.689; in assay [6], 2.43. Besides, the PBM binding z-score in assay [7] is 0.581; in [8], 1.58; in assay [9], -0.506; in [10], 0.714; in assay [11], 0.195; in assay [12], 1.61. For the same sequence, the PBM binding z-score in assay [13] is -0.429; in [14], -1.06; in [15], 1.09; in assay [16], 1.63; in assay [17], 0.0611; in assay [18] it was 1.82. Further, the PBM binding z-score is -0.267 in assay [19] and 3.62 in [20].
As to TCTAGTTGTTCAAAGGTCACACACTCGAAATGCG, the PBM binding z-score was 5.39 in [1]; 5.85 in [2]; 4.39 in assay [3]; 5.41 in assay [4]; 1.92 in assay [5]; 5.76 in [6]. The PBM binding z-score was 7.52 in assay [7]; 7.68 in assay [8]; 6.77 in assay [9]; 8.74 in assay [10]; 2.71 in assay [11]; 4.64 in [12]. Moreover, the PBM binding z-score was 1.27 in assay [13]; 1.68 in assay [14]; 4.16 in assay [15]; 5.49 in assay [16]; 1.93 in assay [17]; 5.89 in [18]. The PBM binding z-score was 4.19 in [19] and 5 in assay [20].
For the sequence GCTGCTAGGTCAACTGATGGTCTGCTAAAGCTCG, the PBM binding z-score in assay [1] is 3.83; in [2], 2.66; in assay [3], -0.135; in assay [4] it was 1.8; in assay [5], 0.0375; in assay [6] it was 3.45. In addition, the PBM binding z-score in assay [7] came out at 2.31; in [8], 2.78; in [9], 0.103; in assay [10], 1.81; in [11], 4.88; in assay [12], 4.03. Besides, the PBM binding z-score in assay [13] is 0.365; in assay [14], -0.14; in assay [15], 1.69; in assay [16], 1.37; in assay [17], -0.53; in assay [18], 2.39. For the same sequence, the PBM binding z-score in assay [19] was 0.112; in [20] it was 4.1.
